Bioassay records (PubChem)
Most compounds without a hit are left out; they make up all but 3.4% or so of the library.
MITF primary: MITF inhibitors, primary screen, biochemical, AlphaScreen, human | hit rate 0.91% among 650,000 | AlphaScreen MITF homodimerization, bead proximity signal | inhibition, % at 2.6 µM; in the data active means inhibition above about 50%;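 further: 0% = vehicle wells with protein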
Target sequence (O75030 whole entry, looked up): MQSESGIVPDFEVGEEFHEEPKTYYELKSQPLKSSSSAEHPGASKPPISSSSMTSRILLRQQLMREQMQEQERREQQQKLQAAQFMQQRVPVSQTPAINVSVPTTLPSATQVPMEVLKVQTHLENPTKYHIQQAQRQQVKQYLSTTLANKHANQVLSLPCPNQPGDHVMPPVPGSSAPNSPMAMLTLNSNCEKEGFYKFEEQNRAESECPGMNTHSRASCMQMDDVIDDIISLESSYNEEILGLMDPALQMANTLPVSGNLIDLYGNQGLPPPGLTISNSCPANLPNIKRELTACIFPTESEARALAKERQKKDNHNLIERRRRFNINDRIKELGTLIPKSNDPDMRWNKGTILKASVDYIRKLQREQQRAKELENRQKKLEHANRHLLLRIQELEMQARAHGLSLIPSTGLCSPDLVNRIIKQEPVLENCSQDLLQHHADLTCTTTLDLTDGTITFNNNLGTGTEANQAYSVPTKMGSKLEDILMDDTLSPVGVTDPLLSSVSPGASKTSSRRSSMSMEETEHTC
TEAD-YAP inh: TEAD-YAP interaction inhibition, primary screen, TEAD-YAP interaction inhibitor project, luminescence, HEK-TIYL cells. inhibition, % at 9.12 µM. hit rate 1.4% among 640,000. TEAD-Gal4/YAP UAS-luciferase luminescence; in the data active means inhibition above about 32%;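 further: 0% = median of test compound wells and 100% = reference inhibitor wells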
GPR151 activ: activators of human GPR151, primary screen, cell-based, PathHunter beta-arrestin, luminescence. G-protein coupled receptor 151 (Homo sapiens), Q8TDV0. PathHunter beta-arrestin GPR151 cells. activation, % at 11.2 µM. hit rate 1% among 650,000. AID 1508602, 2020; in the data active means activation above about 4.9%;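 further: 0% = median of compound wells and 100% = cells with positive control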
FBW7 act: FBW7 E3 ligase activators, primary screen, biochemical, AlphaScreen, human. F-box/WD repeat-containing protein 7 (Homo sapiens), Q969H0. AlphaScreen FBW7–phospho-cyclin E peptide binding, activator screen. normalized activity (activation), % at 26.1 µM. hit rate 0.13% among 650,000; in the data active means normalized activity above about 1.9%;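 further: purified mutant Fbw7 with reduced substrate affinity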
GPR151 conf act: GPR151 activators, triplicate retest, confirmation, cell-based, PathHunter beta-arrestin, luminescence; shares compounds with GPR151 activ; GPR151 PathHunter beta-arrestin cells, 90 min; % of EA-reagent control over plate median; activation, % at 11.2 µM; 6,700 tested, under 10 active; AID 1508609, 2020;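 active means mean percent activation across replicates above the confirmation screen cutoff of 4.91%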
GPR119 counter: GPR119 activators in beta-arrestin cells, counter-screen for GPR151 activator project, cell-based, PathHunter beta-arrestin, luminescence, triplicate; 90 min; 0 = compound-well median, 100 = enzyme-acceptor control; shares compounds with GPR151 activ; hit rate 0.3% among 6,700; activation, % at 11.2 µM;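 active means mean percent activation in the counterscreen above 29.09%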;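 further: counterscreen on off-target GPR119 to flag nonselective hits from the GPR151 activator screen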
Starred values were filed as active, the others as inactive; nt = no result given.

SMILES | MITF primary | TEAD-YAP inh | GPR151 activ | FBW7 act | GPR151 conf act | GPR119 counter
COCCn1c(=NC(=O)CCS(=O)(=O)c2ccccc2)sc2cc(OC)ccc21 | 2 | 1 | 6.7* | 0 | 0 | 6
CCOc1ccccc1/C=C1\N=C(c2cccc(C)c2)OC1=O | 1 | -11 | 9.7* | 0 | -1 | 0
COC(=O)c1c(NC(=O)/C=C\C(=O)O)sc(C)c1C | 21 | -1 | 14* | 0 | -1 | 3
O=C(NCc1ccc(Cl)cc1)c1c(O)c2cccc3c2n(c1=O)CCC3 | 0 | 8 | 0 | 0 | nt | nt
O=C1C(Cl)=C(N2CCCC2)C(=O)N1c1ccc(Br)cc1 | -8 | 3 | -1 | 0 | nt | nt
Cc1ccc(CNC(=O)CC(C)S(=O)(=O)c2cc3c(cc2C)NC(=O)CO3)cc1 (centres undefined) | -11 | -2 | 5.3* | 0 | 1 | 5
COc1ccc(-c2noc(C3CCCN(C(=O)c4c(F)cccc4F)C3)n2)cc1OC (centres undefined) | -10 | 9 | 2 | 0 | nt | nt
CCOC(=O)c1c(NC(=O)C2C3C=CC(C3)C2C(=O)O)sc2c1CCCCC2 (centres undefined) | 5 | 16 | 5.5* | 0 | 0 | -7
NC(=O)c1c(NC(=O)/C=C/c2ccccc2)sc2c1CCC2 | 3 | -80 | 2 | 0 | nt | nt
Cc1ccc(CC(=O)N(CCCn2ccnc2)c2nc3ccccc3s2)c(C)c1 | -3 | 6 | 6.9* | 0 | -2 | -14
NNC(=O)CSc1nc2cccnc2s1 | -15 | 2 | 5.1* | -1 | 0 | 6
NC(=O)Cn1nnc(-c2cccc(NC(=O)C3CCC3)c2)n1 | -5 | 8 | 1 | 0 | nt | nt
CCCCCC1CCC(c2ccc(C(=O)OCC(=O)c3ccc(-c4ccc(Br)cc4)cc3)cc2)CC1 (centres undefined) | 20 | 11 | -2 | 0 | nt | nt
Cc1ccc2c(c1)CC(C)N2S(=O)(=O)c1nnc(NC(=O)c2ccccc2F)s1 (centres undefined) | 11 | 3 | 8.5* | 0 | -1 | -10
CSc1ccc(S(=O)(=O)N2CCCCCC2)cc1 | 15 | 3 | 5.0* | 0 | 0 | 0
CCN(CCN(C)C)Cc1ccc(NC(C)=O)cc1 | 46 | 9 | -1 | 0 | nt | nt
COc1cc(NC(=S)N2CCN(c3ccccn3)CC2)cc(OC)c1 | -2 | -6 | 11* | 0 | 0 | 2
O=[N+]([O-])c1ccc(N2CCN(c3ncnc4c3c(-c3ccccc3)cn4-c3ccc(Br)cc3)CC2)cc1 | -2 | -2 | 5.0* | 0 | 0 | 0
Cc1cc(NS(=O)(=O)c2ccc(NS(=O)(=O)c3ccc(F)c(F)c3)cc2)no1 | -2 | 2 | 1 | 0 | nt | nt
CCOc1ccc(NC(=O)CSc2nc3ccccc3c(=O)n2NC(=O)CCc2c[nH]c3ccccc23)cc1 | -14 | 5 | -1 | 0 | nt | nt
COc1cccc(-c2cc(C(=O)N3CCN(Cc4ccccc4)CC3)on2)c1 | -11 | -8 | -1 | 0 | nt | nt
CCOc1cccc(C2NC(=O)NC(C)=C2C(=O)OC2CCCCCC2)c1 (centres undefined) | 6 | -11 | 5.7* | 0 | 0 | 3
CC(Oc1ccc(Br)cc1)C(=O)Nc1cccc(C#N)c1 (centres undefined) | -7 | 4 | 0 | 0 | nt | nt
c1ccc(CNc2nc(Nc3ccccn3)nc3c2ncn3-c2ccsc2)cc1 | 12 | 5 | -2 | 0 | nt | nt
O=C(Nc1ccc(Oc2cccc(Oc3ccc(NC(=O)c4ccccc4F)cc3)c2)cc1)c1ccccc1F | 12 | -2 | 18* | 0 | -1 | -10
SMILES | MITF primary | TEAD-YAP inh | GPR151 activ | FBW7 act | GPR151 conf act | GPR119 counter
Cc1[nH]c2c(C)cccc2c(=O)c1CN(C)C | 4 | 4 | 1 | 0 | nt | nt
COc1ccc(Cl)cc1NC(=O)CCc1ccc(S(=O)(=O)NCC(C)C)cc1 | 6 | -3 | 0 | 0 | nt | nt
Nc1ncnc(Nc2ccc(S(=O)(=O)Nc3ncccn3)cc2)c1[N+](=O)[O-] | 2 | -9 | 4.9* | 0 | 0 | 0
CCOc1ccc(CN2CCC(N3CCN(Cc4ccccc4)CC3)CC2)cc1 | 42 | 11 | 1 | 0 | nt | nt
Cc1n[nH]c(C)c1CCC(=O)N/N=C/C=C/c1ccccc1 | 11 | 6 | 6.5* | 0 | 0 | -10
Nc1nnc(Cc2cccc(Br)c2)s1 | 11 | 1 | 11* | 0 | 1 | 22
O=C(NC1CCCCC1)c1ccc(-n2cccc2)cc1 | 19 | -44 | 5.8* | 0 | 0 | -3
Cc1sc2ccccc2[n+]1CCO | -1 | -17 | 1 | 0 | nt | nt
COc1cc(-c2nc(-c3ccccc3)c(-c3cccs3)[nH]2)cc(OC)c1OC | -5 | -3 | 5.0* | 0 | -1 | -5
O=C(CN(c1ccccc1Cl)S(=O)(=O)c1ccccc1)NC1CC1 | -2 | -4 | 5.9* | 0 | 0 | -5
CCCCN(CC)c1cnn(-c2ccccc2)c(=O)c1N | 13 | -5 | 9.2* | 0 | 0 | -1
CCC(C(=O)NCCCN1CCOCC1)n1ncn2c(cc3occc32)c1=O (centres undefined) | 11 | 0 | 9.9* | 0 | 1 | 7
COc1ccc(-c2cn3nc(C)c(C)nc3n2)cc1OC | 2 | -54 | 1 | 0 | nt | nt
CC1(C)[C@H]2CC=C(CN3CCC(n4nccc4NC(=O)CCOc4ccccc4)CC3)[C@@H]1C2 | 2 | 7 | 5.3* | 0 | 0 | 4
COc1ccc(NC(=O)c2c(NC(=O)c3cccs3)sc3c2CCC(C)C3)cc1 (centres undefined) | -13 | -3 | 0 | 0 | nt | nt
O=C(c1cc2ccccc2oc1=O)N(Cc1ccc2c(c1)OCO2)CC1CCCO1 (centres undefined) | 7 | 6 | 7.3* | 0 | 1 | 7
O=C(CCCCn1c(=O)[nH]c2ccsc2c1=O)N1CCN(Cc2ccccc2)CC1 | -11 | 9 | 0 | 0 | nt | nt
CCN(CC)C(=O)C1CCCN(c2nc(NCCc3ccc(OC)cc3)c3ncn(Cc4ccc(C(F)(F)F)cc4)c3n2)C1 (centres undefined) | -4 | -9 | 6.8* | 0 | 0 | 1
Cc1cc2oc(=O)cc(CSc3nncs3)c2cc1Cl | 8 | 9 | 0 | 1 | nt | nt
Cc1ccc(S(=O)(=O)Nc2cccc(N(C)S(C)(=O)=O)c2)cc1 | -12 | -4 | 2 | 0 | nt | nt
OCCNc1nc2ccccc2n1-c1ncnc2sc3c(c12)CCCC3 | 5 | 7 | -2 | 0 | nt | nt
Cc1ccc(N2C(=O)NC(=O)/C(=C\c3cc(C)n(C)c3C)C2=O)cc1 | 15 | 5 | -1 | 0 | nt | nt
